PubChem BioAssay AID463173 (ICCB-Longwood Screening Facility, Harvard Medical School, 2010)
Among all 52,000 compounds or so, about 1,700 (3.3%) were called active. No stated cut-off is given here; in the data, active means survival mostly below about 52% (no sharp cut-off); inactive means mostly above about 56%. The list comes from a sample in which actives are over-represented; it also holds similar structures and randomly drawn compounds.

system: Wild type; assay: S. aureus survival, RN4220 and DeltatarO strains – OD600, teichoic acid synthesis inhibitors, primary screen (AID 463173); conditions: S. aureus RN4220 wild type/DeltatarO growth, OD600, 18 h, active compounds read low, screened at 18.75 µg/mL (by protocol)

SMILES	survival
COc1ccc(CCC(=O)NCCc2csc(-c3ccc(C(F)(F)F)cc3)n2)cc1	80% (inactive)
CCOc1ccc(-c2cc(NC(=O)Nc3ccccc3Cl)c(C(=O)OC)s2)cc1	50% (inactive)
Cc1ccc(C(=O)CSc2nc3cc(C(=O)NC4CCCC4)ccc3c(=O)n2CC2CCCO2)cc1 (stereo unspecified)	75% (inactive)
Cc1cccc(NC(=O)c2cc3c(=O)n(Cc4cccnc4)ccc3nc2C)c1	-3% (active)
COc1ccc(CCNC(=O)CSCc2nc(-c3cccc(C)c3)oc2C)cc1OC	74% (inactive)
CCCNC(=O)CSc1c2c(nc3ccc(Cl)cc13)CCCC2	72% (inactive)
Cc1ccc(C)c(C(=O)COC(=O)CCCC(=O)Nc2cc(C(F)(F)F)ccc2Cl)c1	45% (inactive)
COc1cc2ccccc2cc1C(=O)Nc1cc(-c2nc3ccccc3o2)ccc1C	126% (inactive)
CCOc1ccc(NC(=O)Cn2cc(C(=O)C3CC3)c3ccccc32)cc1	78% (inactive)
Cc1ccc2nc(SCc3nc(-c4ccccc4C)no3)[nH]c2c1	27% (inactive)
Cc1ccccc1Cn1c(=O)n(CCCCC(=O)NCCc2ccccc2)c(=O)c2ccccc21	103% (inactive)
Cc1ccc(CSc2nnc(-c3ccc(O)cc3)o2)cc1	108% (inactive)
COc1ccc(NC(=O)c2cc3c(=O)n(Cc4cccnc4)ccc3nc2C)cc1Cl	124% (inactive)
CCOC(=O)CC(N)c1ccc2c(c1)OCO2 (stereo unspecified)	111% (inactive)
CCNc1c(NC(=O)c2ccccc2OCC)c(=O)oc2ccccc12	90% (inactive)
C=CCc1ccccc1OCCn1c(C2CC(=O)N(Cc3ccc(F)cc3)C2)nc2ccccc21 (stereo unspecified)	-16% (active)
Cc1cccc(C(=O)Nc2nnc(S(=O)(=O)N(C)Cc3ccccc3)s2)c1	29% (inactive)
Cc1cc(C)cc(NCc2nnc3n2CCCCC3)c1	85% (inactive)
O=C(CCc1ccccc1)NC1CC(=O)N(c2ccccc2)C1 (stereo unspecified)	78% (inactive)
CN(C(=O)CCc1nc(-c2ccccc2F)no1)c1ccc(Cl)cc1	68% (inactive)
CCOc1ccc(NC(=O)NCCN2CCN(c3cc(Cl)ccc3C)CC2)cc1	53% (inactive)
Cc1cccc(N2CCN(C(=O)c3cnn(-c4ccc(F)cc4F)c3C3CCN(C(=O)OC(C)(C)C)CC3)CC2)c1C	99% (inactive)
CCCn1c(SCC(O)c2ccccc2)nc2ccccc21 (stereo unspecified)	86% (inactive)

SMILES	survival
CCOc1ccc(-n2c(SC(C)C(=O)OC)nc3c([nH]c4ccccc43)c2=O)cc1 (stereo unspecified)	-2% (active)
CC(C)CCOc1ccccc1Cn1c(=O)sc2ccccc21	-1% (active)
Cc1ccc(-n2cnc3cc(C(=O)NCc4ccccc4Cl)ccc32)c(C)c1	10% (active)
COCCCNS(=O)(=O)c1cc(-c2onc(C)c2C)ccc1OC	111% (inactive)
CCOc1ccc(CNC(=O)c2cc3c(=O)n(Cc4cccs4)ccc3nc2C)cc1	118% (inactive)
COc1ccc(-c2cc(C(=O)Oc3cccc(C)c3)c3cc(C)ccc3n2)cc1	19% (inactive)
CCOc1ccccc1N1CC(c2nc3ccccc3n2CCOc2ccccc2OC)CC1=O (stereo unspecified)	107% (inactive)
CCOc1ccc(Nc2c(S(=O)(=O)c3ccccc3)cnc3ccc(CC)cc23)cc1	4% (active)
COc1ccc(CNC(=O)CCCn2nc(C)c3c(C)n(-c4ccc(C)cc4)nc3c2=O)cc1OC	71% (inactive)
COc1ccc(N(C)C(=O)c2cc3c(s2)-c2ccccc2OC3)cc1	13% (active)
CCn1c(Cc2ccccc2)nnc1SCC(=O)N(C)C1CCCCC1	108% (inactive)
Cc1ccc(CNC(=O)Cc2c(C)c3cc4c(C)coc4cc3oc2=O)cc1	92% (inactive)
Cc1ccc(Cl)cc1NC(=O)Nc1cccc(OCc2cc(=O)n3ccccc3n2)c1	64% (inactive)
CC(C)(C)C1CCc2c(sc(NC(=O)c3ccc(Cl)cc3)c2C(=O)NCc2ccco2)C1 (stereo unspecified)	95% (inactive)
CCOCCn1ccc2c(OCC(=O)Nc3ccc(C(N)=O)cc3)cccc2c1=O	32% (inactive)
Cc1ccc(Cl)cc1-n1c(SCC(=O)NCc2ccccc2)nc2n[nH]c(C)c2c1=N	72% (inactive)
COc1ccc(-c2cn3nc(N4CCC(C(=O)Nc5ccc(Cl)cc5C)CC4)sc3n2)cc1	78% (inactive)
CN(C(=O)C1=CC(c2ccc3c(c2)OCO3)=NS(=O)(=O)N1C)c1ccccc1	89% (inactive)
CCC(C)NC(=O)CSc1nc2ccc(C(C)C)cc2cc1C#N (stereo unspecified)	103% (inactive)
COc1ccc(Cl)cc1NC(=O)C1CCN(c2ncnc3c2nc2n3CCCCC2)CC1	82% (inactive)
Cc1c(C(=O)N2CCC(C)CC2)c(S(=O)(=O)NCc2ccc(Br)cc2)c(C)n1C	80% (inactive)
COc1ccccc1C(=O)N1c2ccccc2C(C)(c2ccc(Cl)cc2)CC1(C)C (stereo unspecified)	2% (active)
CCOC(=O)c1cc(-c2ccccc2)n(-c2cccc(C(=O)Nc3ccc(OCC)cc3)c2)c1C	10% (active)
